Most compounds without a hit are left out; they make up all but 9.2% or so of the library.
ELG1 DNA repair = blocks ELG1-dependent DNA repair in HEK293T cells. HEK293T ELG1-luciferase reporter, luminescence, 16 h; DNA damage induced by 5-fluorouridine. Potency, µM (doses to about 46.1 µM), for inactives: at the top dose activity change, negative = inhibition, usual class: inhibitors. actives 2.3% (n = 330,000); further: on the % scale 0 is the no-effect control and ±100 the full control effect; nearly all actives have a fitted effect of over 55% in size
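Quantitative HTS, concentration-response format. 2,000 cells/well co-treated with 5-fluorouridine and compound, 16 hr in 5% CO2 at 37 °C; ONE-Glo luminescence read after 30 min.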
NPC1 promoter act = NPC1 promoter activation; Potency, µM (series often up to 9.22 µM), for inactives: top-dose activation, most hits filed as activators; AID 485313; Huh7 NPC1 promoter luciferase reporter, 24 h; actives 2.4% (n = 320,000); further: % of control where 0% means no effect; nearly all actives have a fitted effect of over 60% in size
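Quantitative HTS used a cell-based reporter: Huh7 cells stably bearing the NPC1 promoter upstream of luciferase were treated with compounds for 24 h, and promoter activation was read as luminescence.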
FLuc modulator = firefly luciferase modulation, counter-screen for miR-21 project. P08659. purified FLuc, Km substrates, luminescence inhibition. Potency, µM (top dose mostly 57.5 µM), without a hit: at the top dose activity change, negative = inhibition, hits mostly inhibitors. actives 6.9% (n = 360,000). AID 588342;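 further: plate controls were vehicle for no effect and reference inhibitor for full effect; nearly all actives have a fitted effect of over 55% in size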
Target sequence (P08659 whole entry, looked up): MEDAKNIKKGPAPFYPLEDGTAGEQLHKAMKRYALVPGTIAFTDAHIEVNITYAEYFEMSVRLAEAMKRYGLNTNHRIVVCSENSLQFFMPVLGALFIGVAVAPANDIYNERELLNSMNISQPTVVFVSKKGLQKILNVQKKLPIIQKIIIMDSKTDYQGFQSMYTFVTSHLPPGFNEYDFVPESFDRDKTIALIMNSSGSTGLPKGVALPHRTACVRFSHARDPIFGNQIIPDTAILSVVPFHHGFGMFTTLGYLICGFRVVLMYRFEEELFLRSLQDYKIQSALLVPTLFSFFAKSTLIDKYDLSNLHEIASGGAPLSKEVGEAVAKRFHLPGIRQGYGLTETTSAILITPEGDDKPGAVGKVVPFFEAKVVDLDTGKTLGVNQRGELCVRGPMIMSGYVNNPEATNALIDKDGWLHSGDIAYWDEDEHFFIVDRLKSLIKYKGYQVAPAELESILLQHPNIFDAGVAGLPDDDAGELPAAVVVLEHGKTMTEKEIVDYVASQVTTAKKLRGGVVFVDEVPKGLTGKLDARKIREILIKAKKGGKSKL
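Purified P. pyralis luciferase, 10 nM final, with Km-level 10 uM D-luciferin and 10 uM ATP in 50 mM Tris acetate pH 7.5, 10 mM Mg acetate, 0.01% Tween-20, 0.05% BSA; 6-point qHTS titration about 60 µM downward; luminescence read.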
ELG1 genotox = induces genotoxicity in HEK293T cells with luciferase-tagged ELG1; AID 504466; HEK293T ELG1-luciferase reporter, luminescence, 16 h; actives 1.3% (n = 330,000); Potency, µM (series often up to 46 µM), for the others: at the highest dose activity change, positive = activation, most hits filed as activators; further: % of control where 0% means no effect; nearly all actives have a fitted effect of over 60% in size
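After overnight (16 hr) compound treatment at 37 °C, ELG1-luciferase HEK293T cells were lysed with ONE-Glo; luminescence quantified 30 min later at room temperature.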
Rab9 promoter act = Rab9 promoter activation | Huh7 Rab9 promoter-luciferase reporter, luminescence, 24 h | Potency, µM (titrated, usually from 9.22 µM), without a hit: top-dose activation, negative = inhibition, most hits filed as activators | actives 2.8% (n = 320,000) | AID 485297; further: % of control where 0% means no effect; nearly all actives have a fitted effect of over 60% in size
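Huh7 cells stably carrying a Rab9 promoter-luciferase reporter, 1500 cells per well in OP-MEM I with 10% FBS, treated with compound 24 hours at 37C. Luciferase activity read by luminescence after 10 minutes with Amplite reagent.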
SMN2 splice enh = enhancers of SMN2 splice variant expression. HEK293 SMN2-luciferase splicing reporter, luminescence, 30-36 h. Potency, µM (series often up to 46.1 µM), without a hit: top-dose activity change, positive = activation, most hits filed as activators. actives 2.8% (n = 210,000). AID 1458; further: % of control where 0% means no effect; nearly all actives have a fitted effect of over 55% in size
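qHTS luciferase splicing reporter: luminescence rises when SMN2 exon 7 is included in transfected HEK293 cells. Compound exposure lasted 30-36 h at 37C, with 4.5 mM final sodium butyrate as control, followed by a ONE-Glo read.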
Starred values were filed as active, the others as inactive; ? = inconclusive; . = no result given; [ ] = another dose, or the depositor's remark. The call rests on the fitted dose curve; in most records, active means well fitted curve in the direction sought with a large enough effect; inconclusive means small, poorly fitted or top-dose-only effect, or another doubt; inactive means no such curve, though single readings can be large; an effect the other way counts as inactive or inconclusive. Potency means the concentration at half of the fitted maximal effect.

SMILES	ELG1 DNA repair	NPC1 promoter act	FLuc modulator	ELG1 genotox	Rab9 promoter act	SMN2 splice enh
CCc1ccc(C(=O)NC(CCSC)C(=O)OC)cc1 (stereo not drawn)	8%	-3%	19µM*	-2%	6%	5%
CN1CCN(/C=C2\SC(=S)NC2=O)CC1	10%	-2%	-1%	2%	1%	10%
CCO[C@H]1OC(C(=O)NCc2ccccc2)=C[C@@H](c2ccccc2)[C@@H]1CCCO	-27%	-3%	1%	-3%	0%	.
CC(Oc1ccccc1)C(=O)N1CCN(C(=O)C(C)Oc2ccccc2)CC1 (stereo not drawn)	6.5µM*	-3%	-2%	-12%	4%	.
CCC1CCCCN1C(=O)c1ccc2nc(Cc3ccc(OC)cc3)oc2c1 (stereo not drawn)	?	?	19µM*	?	3.5µM*	.
Cc1cccc(NNC(=O)C(=O)NNc2cccc(C)c2)c1	6.5µM*	2%	1%	6%	-1%	.
COCCOC(=O)c1c(C)nc(SCC(=O)Nc2ccc(OC)cc2)c(C#N)c1-c1ccco1	23µM*	-1%	-2%	-1%	-3%	-9%
CC(=O)CSc1ccc(-c2nc3cc(C)c(C)cc3[nH]2)cn1	-3%	-10%	-2%	0%	-5%	.
CN(Cc1cccs1)C(=O)CCCc1c[nH]c2ccccc12	?	23%	27µM*	?	3.2µM*	?
COc1ccccc1C(=O)Nc1ccc(Br)cc1C	?	?	17µM*	10%	?	.
CCCCOc1ccc(CSCCN)cc1Cl	?	-21%	12µM*	?	-20%	.
COc1cccc(-c2nnc(NC(=O)c3ccc(S(=O)(=O)N4CC(C)OC(C)C4)cc3)o2)c1 (stereo not drawn)	2.6µM*	-25%	-1%	-16%	-18%	-84%
CN(C)C(=O)c1ccc(-c2nc(NCc3cccs3)c3ccccc3n2)cc1	.	.	.	.	.	20%
Nc1cc(-c2ccc(Br)cc2)nn1Cc1ccccc1	?	-10%	17µM*	7%	-17%	.
Cc1c(C)n2c(SCC(=O)Nc3cccc4ccccc34)nnc2[nH]c1=O	7%	0%	0%	-5%	-8%	.
O=C(N/N=C/c1cccc(O)c1)N/N=C/c1cccc(O)c1	24%	14%	5.4µM*	7%	10%	.
O=C(CCS(=O)(=O)Cc1ccccc1)Nc1ncc([N+](=O)[O-])s1	0%	24%	?	?	?	.
Cc1onc(-c2ccccc2)c1C(=O)NC(=S)NNC(=O)c1cccnc1	-11%	-3%	1%	-2%	-3%	39%
O=C(N/N=C/c1cccc(Oc2ccccc2)c1)c1cccc(Br)c1	?	4%	?	-5%	15%	-22%
CCOc1ccc(C(=O)N2CCCC(c3nc(-c4cccs4)no3)C2)cc1 (stereo not drawn)	-2%	1%	21µM*	6%	3%	.
COc1ccc(-c2nnc(NC(=O)C3CCCO3)s2)cc1 (stereo not drawn)	?	2.5µM*	12µM*	?	4µM*	24%
O=C(NC(=S)Nc1cccnc1Cl)c1ccco1	?	22%	15µM*	8%	?	15%
O=C(NCc1ccc(F)cc1)C1CCCN(c2nc3ccsc3c(=O)s2)C1 (stereo not drawn)	-7%	1%	0%	0%	-5%	-5%
Cc1nn(-c2ccc(F)cc2)c(-n2cccc2)c1C(=O)N1CCN(c2ccc(F)cc2)CC1	.	.	0%	.	.	.
O=C(CSc1nn(-c2ccccc2)c(=S)s1)Nn1cnnc1	5%	-4%	-1%	0%	-9%	-9%
O=S(=O)(c1cc(F)ccc1F)N1CCC2(CC1)OCCO2	?	3.5µM*	12µM*	9.2µM*	4µM*	.
COc1ccc(Cl)cc1NC(=O)COC(=O)C1CCCCC1	-7%	-3%	15µM*	1%	0%	.
Cc1ccc(O)c(C2=Nc3ccccc3C2(C)C)c1	?	29%	12µM*	?	?	11%

Bioassay records (PubChem BioAssay)
